# What was measured:
# Assay in all cases: DAPPL (digital affinity profiling via proximity ligation, sequencing); 10 mM Tris-HCl pH 7.5, 50 mM NaCl, 1 mM DTT, 4% glycerol, room temperature, 30 min; GST-TFs on glutathione beads, 16-mer random dsDNA library, 0.1% formaldehyde crosslink after washing; high values mean tight binding
# Details in all cases: protein: recombinant; tags: N-terminal GST; dsDNA, one strand shown
# FEV = molecular target: T1, FEV (Homo sapiens, UniProt Q99581 1-238)
# T1 sequence: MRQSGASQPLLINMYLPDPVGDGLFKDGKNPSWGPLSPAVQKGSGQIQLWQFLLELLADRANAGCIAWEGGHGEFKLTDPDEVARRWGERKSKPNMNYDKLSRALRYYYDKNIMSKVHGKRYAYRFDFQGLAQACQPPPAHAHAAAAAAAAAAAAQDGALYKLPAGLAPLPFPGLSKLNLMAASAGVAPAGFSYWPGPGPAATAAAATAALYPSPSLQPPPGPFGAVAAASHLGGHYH
# In short: (§1)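 GST fusions of human transcription factors were expressed in yeast and captured with glutathione beads. Once given DNA barcodes and pooled alongside a tag-only sample, they were incubated for 30 min at room temperature with 200 nmole of a random double-stranded 16-mer DNA library in Tris/NaCl/DTT/glycerol buffer, then washed, crosslinked (0.1% formaldehyde), proximity-ligated, PCR-amplified and sequenced on an Illumina NextSeq500. The binding signal of each hexamer is its read frequency for a factor divided by its frequency for the tag-only sample.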
# ETV5 = ETV5 (Homo sapiens, UniProt P41161 1-510)
# Chain of ETV5 (P41161 whole entry): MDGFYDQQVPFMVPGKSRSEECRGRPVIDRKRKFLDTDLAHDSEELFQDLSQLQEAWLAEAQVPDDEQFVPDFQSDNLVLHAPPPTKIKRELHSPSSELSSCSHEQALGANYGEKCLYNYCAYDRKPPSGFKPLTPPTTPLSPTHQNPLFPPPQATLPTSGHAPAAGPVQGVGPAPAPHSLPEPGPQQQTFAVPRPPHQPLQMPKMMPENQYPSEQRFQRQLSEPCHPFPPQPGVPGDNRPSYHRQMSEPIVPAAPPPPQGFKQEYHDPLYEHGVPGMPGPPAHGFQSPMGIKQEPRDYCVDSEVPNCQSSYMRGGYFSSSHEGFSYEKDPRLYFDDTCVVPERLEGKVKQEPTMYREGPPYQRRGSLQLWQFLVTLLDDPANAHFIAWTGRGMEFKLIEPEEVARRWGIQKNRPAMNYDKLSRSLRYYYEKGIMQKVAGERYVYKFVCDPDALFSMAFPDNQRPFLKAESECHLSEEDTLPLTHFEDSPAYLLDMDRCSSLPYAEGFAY
# In short: as §1
# SPIC = molecular target: T2, SPIC (Homo sapiens, UniProt Q8N5J4 1-248)
# T2 sequence: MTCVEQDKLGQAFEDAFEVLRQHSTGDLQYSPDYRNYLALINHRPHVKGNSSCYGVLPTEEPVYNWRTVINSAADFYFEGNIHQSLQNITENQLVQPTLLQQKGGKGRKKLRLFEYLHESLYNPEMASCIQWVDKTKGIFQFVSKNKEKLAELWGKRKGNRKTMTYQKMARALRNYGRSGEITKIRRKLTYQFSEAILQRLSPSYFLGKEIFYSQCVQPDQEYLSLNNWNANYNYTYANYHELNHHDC
# In short: as §1
# ELF4 = ELF4 (Homo sapiens, UniProt Q99607 1-663)
# Chain of ELF4 (Q99607 whole entry): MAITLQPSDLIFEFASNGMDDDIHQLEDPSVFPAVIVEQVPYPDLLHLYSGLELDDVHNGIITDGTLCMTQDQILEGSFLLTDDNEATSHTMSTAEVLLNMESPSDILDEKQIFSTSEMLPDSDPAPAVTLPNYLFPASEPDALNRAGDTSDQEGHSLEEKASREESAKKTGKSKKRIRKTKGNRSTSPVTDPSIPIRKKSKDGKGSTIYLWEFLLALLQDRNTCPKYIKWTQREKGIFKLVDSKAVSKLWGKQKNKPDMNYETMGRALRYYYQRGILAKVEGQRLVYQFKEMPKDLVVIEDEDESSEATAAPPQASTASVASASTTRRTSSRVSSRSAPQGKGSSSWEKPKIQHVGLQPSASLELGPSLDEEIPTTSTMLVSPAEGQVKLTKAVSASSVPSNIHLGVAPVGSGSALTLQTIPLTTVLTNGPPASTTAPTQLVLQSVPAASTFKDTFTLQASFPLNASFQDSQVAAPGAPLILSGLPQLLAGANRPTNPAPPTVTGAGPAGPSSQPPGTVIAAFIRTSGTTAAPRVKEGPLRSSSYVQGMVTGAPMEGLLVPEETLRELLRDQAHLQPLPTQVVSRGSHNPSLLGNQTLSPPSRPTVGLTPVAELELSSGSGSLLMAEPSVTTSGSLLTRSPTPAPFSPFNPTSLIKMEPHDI
# In short: as §1
# ELK4 = molecular target: T3, ELK4 (Homo sapiens, UniProt P28324-2 1-405)
# T3 sequence: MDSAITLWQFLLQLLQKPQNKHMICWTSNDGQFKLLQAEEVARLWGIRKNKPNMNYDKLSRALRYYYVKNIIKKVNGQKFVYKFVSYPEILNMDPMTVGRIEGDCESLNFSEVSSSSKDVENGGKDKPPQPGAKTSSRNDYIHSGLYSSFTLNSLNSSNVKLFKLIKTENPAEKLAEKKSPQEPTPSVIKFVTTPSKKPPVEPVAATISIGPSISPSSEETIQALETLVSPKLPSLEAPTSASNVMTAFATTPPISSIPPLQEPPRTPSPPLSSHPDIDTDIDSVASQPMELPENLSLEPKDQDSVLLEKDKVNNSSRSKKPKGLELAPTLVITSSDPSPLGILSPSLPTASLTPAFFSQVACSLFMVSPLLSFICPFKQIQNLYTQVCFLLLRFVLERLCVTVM
# In short: as §1
# ETV2 = molecular target: T4, ETV2 (Homo sapiens, UniProt O00321 1-342)
# T4 sequence: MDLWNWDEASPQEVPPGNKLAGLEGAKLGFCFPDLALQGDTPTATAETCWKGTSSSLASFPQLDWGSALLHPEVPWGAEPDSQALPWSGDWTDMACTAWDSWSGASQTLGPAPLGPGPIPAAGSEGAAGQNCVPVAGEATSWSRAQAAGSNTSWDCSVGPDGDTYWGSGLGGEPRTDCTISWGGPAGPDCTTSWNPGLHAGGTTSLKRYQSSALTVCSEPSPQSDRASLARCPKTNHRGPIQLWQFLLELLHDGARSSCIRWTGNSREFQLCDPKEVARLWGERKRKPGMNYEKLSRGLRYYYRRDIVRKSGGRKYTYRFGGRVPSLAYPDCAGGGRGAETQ
# In short: as §1
# ELF3 = molecular target: T5, ELF3 (Homo sapiens, UniProt P78545 1-371)
# T5 sequence: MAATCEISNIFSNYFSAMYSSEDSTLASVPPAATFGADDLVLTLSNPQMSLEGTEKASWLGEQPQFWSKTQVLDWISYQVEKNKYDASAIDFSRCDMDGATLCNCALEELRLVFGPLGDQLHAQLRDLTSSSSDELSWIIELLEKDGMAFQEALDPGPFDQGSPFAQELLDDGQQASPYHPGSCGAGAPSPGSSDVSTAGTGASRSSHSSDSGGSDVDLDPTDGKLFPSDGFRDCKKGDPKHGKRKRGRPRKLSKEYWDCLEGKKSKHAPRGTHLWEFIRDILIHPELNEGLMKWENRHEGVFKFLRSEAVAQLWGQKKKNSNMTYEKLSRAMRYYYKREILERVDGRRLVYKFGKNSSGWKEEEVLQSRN
# In short: as §1
# ETV1 = ETV1 (Homo sapiens, UniProt P50549 1-477)
# Chain of ETV1 (P50549 whole entry): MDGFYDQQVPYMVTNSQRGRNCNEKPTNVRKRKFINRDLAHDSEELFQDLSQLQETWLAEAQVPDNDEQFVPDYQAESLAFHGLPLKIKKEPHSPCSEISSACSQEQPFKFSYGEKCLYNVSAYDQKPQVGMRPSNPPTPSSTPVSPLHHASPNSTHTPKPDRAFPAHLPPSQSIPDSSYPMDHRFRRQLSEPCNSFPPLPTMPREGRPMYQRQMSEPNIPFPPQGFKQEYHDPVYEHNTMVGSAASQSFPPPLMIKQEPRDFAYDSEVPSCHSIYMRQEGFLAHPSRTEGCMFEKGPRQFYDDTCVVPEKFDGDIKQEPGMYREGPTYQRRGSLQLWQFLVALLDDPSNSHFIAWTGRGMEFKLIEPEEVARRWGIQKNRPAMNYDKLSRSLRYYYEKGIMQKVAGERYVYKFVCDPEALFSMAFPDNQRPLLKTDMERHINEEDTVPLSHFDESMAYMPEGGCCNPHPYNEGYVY
# In short: as §1
# ERF = molecular target: T6, ERF (Homo sapiens, UniProt P50548 1-548)
# T6 sequence: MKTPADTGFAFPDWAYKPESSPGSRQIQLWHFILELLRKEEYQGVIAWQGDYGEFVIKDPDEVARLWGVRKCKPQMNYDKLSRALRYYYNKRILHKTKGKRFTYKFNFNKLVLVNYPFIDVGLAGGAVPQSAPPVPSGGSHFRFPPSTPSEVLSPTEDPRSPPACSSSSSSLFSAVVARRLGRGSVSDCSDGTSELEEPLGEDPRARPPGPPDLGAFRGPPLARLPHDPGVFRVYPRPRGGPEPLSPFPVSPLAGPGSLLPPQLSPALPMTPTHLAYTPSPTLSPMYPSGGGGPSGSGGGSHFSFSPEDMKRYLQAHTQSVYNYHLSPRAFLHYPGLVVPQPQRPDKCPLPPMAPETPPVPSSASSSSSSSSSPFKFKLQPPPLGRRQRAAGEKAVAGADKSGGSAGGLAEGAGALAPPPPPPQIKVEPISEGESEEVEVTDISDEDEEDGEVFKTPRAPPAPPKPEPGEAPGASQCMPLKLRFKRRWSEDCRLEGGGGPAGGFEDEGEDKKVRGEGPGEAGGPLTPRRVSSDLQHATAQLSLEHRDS
# In short: as §1
# ETV3L = molecular target: T7, ETV3L (Homo sapiens, UniProt Q6ZN32 1-361)
# T7 sequence: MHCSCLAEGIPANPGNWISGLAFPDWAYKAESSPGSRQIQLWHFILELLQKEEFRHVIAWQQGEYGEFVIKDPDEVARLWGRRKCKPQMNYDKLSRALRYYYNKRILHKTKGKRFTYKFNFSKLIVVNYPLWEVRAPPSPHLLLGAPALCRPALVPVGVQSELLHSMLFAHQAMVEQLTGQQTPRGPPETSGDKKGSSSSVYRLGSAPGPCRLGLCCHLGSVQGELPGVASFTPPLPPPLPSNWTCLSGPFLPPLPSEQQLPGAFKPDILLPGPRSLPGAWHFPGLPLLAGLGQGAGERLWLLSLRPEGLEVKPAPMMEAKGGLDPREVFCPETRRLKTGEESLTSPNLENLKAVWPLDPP
# In short: as §1
# ETS2 = molecular target: T8, ETS2 (Homo sapiens, UniProt P15036 1-469)
# T8 sequence: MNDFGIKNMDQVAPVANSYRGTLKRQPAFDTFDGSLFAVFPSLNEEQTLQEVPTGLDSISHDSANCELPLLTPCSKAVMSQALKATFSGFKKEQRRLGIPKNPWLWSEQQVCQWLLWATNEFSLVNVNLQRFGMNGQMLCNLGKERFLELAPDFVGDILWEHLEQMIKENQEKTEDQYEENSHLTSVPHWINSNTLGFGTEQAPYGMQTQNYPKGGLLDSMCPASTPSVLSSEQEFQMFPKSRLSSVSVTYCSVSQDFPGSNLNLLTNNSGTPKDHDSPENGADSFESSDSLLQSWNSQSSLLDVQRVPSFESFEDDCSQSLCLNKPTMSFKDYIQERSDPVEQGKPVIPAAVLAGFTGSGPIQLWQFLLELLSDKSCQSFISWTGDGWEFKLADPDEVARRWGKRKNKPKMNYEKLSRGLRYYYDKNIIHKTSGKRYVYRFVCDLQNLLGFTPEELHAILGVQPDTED
# In short: as §1
# SPDEF = molecular target: T9, SPDEF (Homo sapiens, UniProt O95238 1-335)
# T9 sequence: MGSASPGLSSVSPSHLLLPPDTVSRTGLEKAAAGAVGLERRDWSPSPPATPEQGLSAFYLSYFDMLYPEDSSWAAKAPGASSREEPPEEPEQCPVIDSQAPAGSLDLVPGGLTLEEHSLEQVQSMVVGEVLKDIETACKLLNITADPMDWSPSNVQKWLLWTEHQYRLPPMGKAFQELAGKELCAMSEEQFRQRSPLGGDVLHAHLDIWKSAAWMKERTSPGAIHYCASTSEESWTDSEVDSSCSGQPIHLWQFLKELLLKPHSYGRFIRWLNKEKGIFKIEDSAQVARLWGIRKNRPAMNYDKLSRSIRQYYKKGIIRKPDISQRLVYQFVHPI
# In short: as §1
# ETV7 = molecular target: T10, ETV7 (Homo sapiens, UniProt Q9Y603 1-341)
# T10 sequence: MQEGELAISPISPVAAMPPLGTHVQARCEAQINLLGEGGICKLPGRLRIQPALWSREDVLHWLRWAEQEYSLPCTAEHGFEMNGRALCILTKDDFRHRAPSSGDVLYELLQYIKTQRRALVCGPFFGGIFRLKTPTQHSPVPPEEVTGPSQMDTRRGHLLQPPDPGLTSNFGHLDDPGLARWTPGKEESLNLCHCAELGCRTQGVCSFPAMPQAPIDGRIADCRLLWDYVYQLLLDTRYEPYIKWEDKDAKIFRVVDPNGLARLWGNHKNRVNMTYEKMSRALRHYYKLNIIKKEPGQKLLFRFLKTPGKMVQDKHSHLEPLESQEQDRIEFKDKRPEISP
# In short: as §1
# ELF5 = molecular target: T11, ELF5 (Homo sapiens, UniProt Q9UKW6-2 1-255)
# T11 sequence: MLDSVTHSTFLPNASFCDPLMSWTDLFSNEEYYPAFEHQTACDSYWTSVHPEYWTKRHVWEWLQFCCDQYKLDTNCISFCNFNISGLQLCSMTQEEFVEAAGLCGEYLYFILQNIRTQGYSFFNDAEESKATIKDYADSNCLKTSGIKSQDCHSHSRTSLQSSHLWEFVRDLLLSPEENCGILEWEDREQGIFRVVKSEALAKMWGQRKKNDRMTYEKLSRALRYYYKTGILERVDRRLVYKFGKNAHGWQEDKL
# In short: as §1
# ETV3 = molecular target: T12, ETV3 (Homo sapiens, UniProt P41162-2 1-143)
# T12 sequence: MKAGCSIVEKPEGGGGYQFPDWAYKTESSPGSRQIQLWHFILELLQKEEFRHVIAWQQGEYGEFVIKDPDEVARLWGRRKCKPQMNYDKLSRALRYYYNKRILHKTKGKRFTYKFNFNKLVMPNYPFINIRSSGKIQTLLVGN
# In short: as §1
# ETV6 = ETV6 (Homo sapiens, UniProt P41212 1-452)
# Chain of ETV6 (P41212 whole entry): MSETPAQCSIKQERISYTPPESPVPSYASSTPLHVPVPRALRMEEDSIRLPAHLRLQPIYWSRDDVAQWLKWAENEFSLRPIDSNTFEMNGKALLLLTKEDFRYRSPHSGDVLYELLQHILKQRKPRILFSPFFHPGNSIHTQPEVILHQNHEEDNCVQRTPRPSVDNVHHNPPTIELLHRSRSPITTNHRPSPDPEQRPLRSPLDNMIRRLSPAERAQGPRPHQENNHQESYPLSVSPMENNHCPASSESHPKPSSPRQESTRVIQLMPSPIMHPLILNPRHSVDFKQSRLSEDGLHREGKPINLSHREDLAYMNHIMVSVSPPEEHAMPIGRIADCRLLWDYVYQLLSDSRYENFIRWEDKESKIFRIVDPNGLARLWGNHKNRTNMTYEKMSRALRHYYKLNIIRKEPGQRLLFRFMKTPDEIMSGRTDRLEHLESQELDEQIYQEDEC
# In short: as §1
Sequence,binding signal (FEV),binding signal (ETV5),binding signal (SPIC),binding signal (ELF4),binding signal (ELK4),binding signal (ETV2),binding signal (ELF3),binding signal (ETV1),binding signal (ERF),binding signal (ETV3L),binding signal (ETS2),binding signal (SPDEF),binding signal (ETV7),binding signal (ELF5),binding signal (ETV3),binding signal (ETV6)
CCGCCC,"1.38 fold enrichment (6-mer frequency, TF over GST control)","1.34 fold enrichment (6-mer frequency, TF over GST control)","1.33 fold enrichment (6-mer frequency, TF over GST control)","1.4 fold enrichment (6-mer frequency, TF over GST control)","1.08 fold enrichment (6-mer frequency, TF over GST control)","1.2 fold enrichment (6-mer frequency, TF over GST control)","1.28 fold enrichment (6-mer frequency, TF over GST control)","1.26 fold enrichment (6-mer frequency, TF over GST control)","1.21 fold enrichment (6-mer frequency, TF over GST control)","1.36 fold enrichment (6-mer frequency, TF over GST control)","1.29 fold enrichment (6-mer frequency, TF over GST control)","1.27 fold enrichment (6-mer frequency, TF over GST control)","1.19 fold enrichment (6-mer frequency, TF over GST control)","1.38 fold enrichment (6-mer frequency, TF over GST control)","1.36 fold enrichment (6-mer frequency, TF over GST control)","1.39 fold enrichment (6-mer frequency, TF over GST control)"
CCCTGT,"1.04 fold enrichment (6-mer frequency, TF over GST control)","1.11 fold enrichment (6-mer frequency, TF over GST control)","1.2 fold enrichment (6-mer frequency, TF over GST control)","1.11 fold enrichment (6-mer frequency, TF over GST control)","1.25 fold enrichment (6-mer frequency, TF over GST control)","1.03 fold enrichment (6-mer frequency, TF over GST control)","1.08 fold enrichment (6-mer frequency, TF over GST control)","1.06 fold enrichment (6-mer frequency, TF over GST control)","1.19 fold enrichment (6-mer frequency, TF over GST control)","1.06 fold enrichment (6-mer frequency, TF over GST control)","1.06 fold enrichment (6-mer frequency, TF over GST control)","1.02 fold enrichment (6-mer frequency, TF over GST control)","1.03 fold enrichment (6-mer frequency, TF over GST control)","1.08 fold enrichment (6-mer frequency, TF over GST control)",–,"1.06 fold enrichment (6-mer frequency, TF over GST control)"
TCACAG,"1.09 fold enrichment (6-mer frequency, TF over GST control)","1.07 fold enrichment (6-mer frequency, TF over GST control)","1.04 fold enrichment (6-mer frequency, TF over GST control)","1.17 fold enrichment (6-mer frequency, TF over GST control)","1.04 fold enrichment (6-mer frequency, TF over GST control)","1.28 fold enrichment (6-mer frequency, TF over GST control)","1.13 fold enrichment (6-mer frequency, TF over GST control)","1.05 fold enrichment (6-mer frequency, TF over GST control)","1.02 fold enrichment (6-mer frequency, TF over GST control)","1.13 fold enrichment (6-mer frequency, TF over GST control)","1.06 fold enrichment (6-mer frequency, TF over GST control)","1.05 fold enrichment (6-mer frequency, TF over GST control)","1.11 fold enrichment (6-mer frequency, TF over GST control)",–,"1.06 fold enrichment (6-mer frequency, TF over GST control)","1.11 fold enrichment (6-mer frequency, TF over GST control)"
